Bioassay records from PubChem.
FGF22 binding: binders of recombinant human FGF22 by thermal shift | actives 1.5% (n = 340,000) | SYPRO orange fluorescence; percent of sucrose octasulfate shift, DMSO zero | activity (Tm shift, normalised), % at 9.99 µM | AID 651658 | Q9HCT0;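 active means mean Tm shift, scaled 0 neutral to 100 positive control, at about 1.3% or above, every replicate too, limit read from the data; inconclusive means no clear call, values can overlap the other calls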
Target sequence (Q9HCT0 whole entry, looked up): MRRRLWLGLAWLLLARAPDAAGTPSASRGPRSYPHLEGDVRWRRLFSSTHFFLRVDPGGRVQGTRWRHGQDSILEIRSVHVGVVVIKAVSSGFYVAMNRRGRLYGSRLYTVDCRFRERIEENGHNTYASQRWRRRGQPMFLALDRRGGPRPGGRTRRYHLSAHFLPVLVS
DENV2 CPE rescue: inhibitors of DENV2 cytopathic effect; actives 1.7% (n = 350,000); CPE inhibition, % at 9.99 µM; AID 651640; DENV2-infected cells, cytopathic effect rescue, plate reader; in the data active means CPE inhibition above about 20%, passing the limit was not always enough; inconclusive means no clear call, values can overlap the other calls; tested in BHK-21 cells
ERAP1 inh: inhibitors of human ERAP1 aminopeptidase | Q9NZ08 | recombinant ERAP1, Leu-AMC fluorescence, 60 min | inhibition, % at 10.7 µM | actives 0.15% (n = 340,000) | AID 652197;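 active means mean replicate inhibition of at least 30%, or all replicates individually reaching that 30% level; inactive means mean below 30% and not every replicate reaching it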
RAD52 anneal inh: inhibitors of human RAD52 DNA annealing | inhibition, % at 18.7 µM | recombinant RAD52 DNA annealing, FRET fluorescence | P43351 | actives 0.46% (n = 360,000) | AID 651710;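 active means every replicate showing at least 50% inhibition; inconclusive means mean inhibition at least 50% but not in every replicate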
Target sequence (P43351 whole entry, looked up): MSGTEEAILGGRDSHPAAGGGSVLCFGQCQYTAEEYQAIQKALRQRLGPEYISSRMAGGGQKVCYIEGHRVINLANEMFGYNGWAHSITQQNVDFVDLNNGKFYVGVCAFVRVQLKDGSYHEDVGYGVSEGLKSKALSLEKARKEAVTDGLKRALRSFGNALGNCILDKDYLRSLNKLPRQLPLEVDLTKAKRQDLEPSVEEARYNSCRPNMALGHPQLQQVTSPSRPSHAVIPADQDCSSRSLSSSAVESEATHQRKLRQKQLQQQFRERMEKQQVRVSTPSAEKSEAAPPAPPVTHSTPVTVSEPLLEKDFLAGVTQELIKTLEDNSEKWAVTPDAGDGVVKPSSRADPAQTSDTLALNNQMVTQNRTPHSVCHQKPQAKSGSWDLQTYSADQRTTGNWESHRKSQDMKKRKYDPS
MLL AF4-AF9 inh: MLL-AF4/AF9 protein interaction inhibition. P42568. AlphaScreen, biotin-AF4 peptide binding to FLAG-AF9. inhibition, % at 10 µM. actives 0.47% (n = 350,000). AID 651704;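 active means every replicate reaching a set inhibition limit, whatever the replicate mean, cut at about 25% in these data; inconclusive means mean inhibition reaches that limit but some replicates miss it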
Large screens that a line does not name were inactive; ! = not confirmed by another sample. An excerpt weighted towards active compounds, which were near 4% of everything screened.

Cc1ccc(S(=O)(=O)N/N=C/c2cc([N+](=O)[O-])ccc2O)cc1[N+](=O)[O-]	FGF22 binding 44
Cc1noc(C)c1S(=O)(=O)Nc1ccc2c(c1)C(=O)N([C@H](C)CO)C[C@@H](C)[C@@H](CN(C)S(=O)(=O)c1ccc(F)cc1)OCCCC[C@@H](C)O2	RAD52 anneal inh 57.4
O=C(C[C@H]1CC[C@@H]2[C@H](COC[C@@H](O)CN2Cc2ccccc2)O1)N[C@@H]1CCN(Cc2ccccc2)C1	none
CN1C(=O)c2cc(NC(=O)c3ccc(F)cc3)ccc2OC[C@H]2O[C@H](CC(=O)NCC3CCCCC3)CC[C@@H]21	none
O=C(N[C@H]1C[C@@H]2O[C@@H](CO)CC[C@@H]2O[C@@H]1CCc1ccc(C#CC2CC2)cc1)c1cccc(F)c1	none (no result: FGF22 binding)
O=C(c1ccccn1)N1CC2(C1)[C@@H](c1ccccc1)[C@H](CO)N2C(=O)C1CCC1	none (no result: FGF22 binding)
O=C(O)c1ccccc1C(=O)NCc1c(Cl)cccc1Sc1ccc(Cl)cc1	DENV2 CPE rescue 26.2
CC(=O)N1/C(=C/c2ccc(N(C)C)cc2)C(=O)c2ccccc21	MLL AF4-AF9 inh 44
CCOC(=O)c1ccc2[nH]c3ccccc3c2c1	none
CCn1c(/C=C\c2ccccc2C)nc2ccccc2c1=O	MLL AF4-AF9 inh 31
COc1cc(C)ccc1OCc1cc(C(=O)NCCN2CCCC(O)C2)no1 (stereo not drawn)	DENV2 CPE rescue 62
Cc1ccc(S(=O)(=O)NNC(=O)C23CCC(CC2)C3)cc1	FGF22 binding 42.9
COc1ccc2c3c(n(C)c2c1)[C@@H](CO)N(S(C)(=O)=O)CC31CN(C(=O)C2CC2)C1	none (no result: ERAP1 inh, RAD52 anneal inh)
CCCC#Cc1cnc2c(c1)C(=O)N([C@@H](C)CO)C[C@H](C)[C@H](CN(C)Cc1ccncc1)O2	none
O=c1[nH]c(CN2CCOCC2)nc2ccccc12	FGF22 binding 43.1
C[C@H](CO)N1C[C@H](C)[C@@H](CN(C)Cc2ccc(-c3ccccc3)cc2)OCc2ccccc2-c2c(n(C)c3ccccc23)C1=O	RAD52 anneal inh 80.1 (no result: FGF22 binding)
COC(=O)[C@]12C[C@H](CC(=O)N3CCCCC3)C(=O)N(Cc3ccccc3)C1=C[C@H](C1CCCC1)O[C@@H]2C	none
O=C(Nc1ccc(Cl)cc1)N1[C@@H]2CNC[C@H]1C2c1ccc(/C=C/c2ccccc2)cc1 (stereo partly drawn)	RAD52 anneal inh 67! (no result: FGF22 binding)
NS(=O)(=O)Oc1ccccc1	DENV2 CPE rescue 52.1
C[C@@H]1CN([C@@H](C)CO)C(=O)c2cccc(NC(=O)C3CCOCC3)c2O[C@@H]1CN(C)S(=O)(=O)c1ccc(Cl)cc1	none
CC=Cc1ccc2n(c1=O)C[C@H]1[C@H](CO)[C@@H](C(=O)NCCC)N(CC3CCCC3)[C@@H]21 (mixture of isomers)	RAD52 anneal inh 99
O=S(=O)(NC1CCN(Cc2ccc(OCCO)cc2)CC1)c1cc(C(F)(F)F)ccc1Cl	DENV2 CPE rescue 28.9
COc1ccc(S(=O)(=O)N(C)C[C@@H]2OCCCC[C@H](C)Oc3ccc(NS(=O)(=O)c4cn(C)cn4)cc3C(=O)N([C@@H](C)CO)C[C@H]2C)cc1	none
O=C(NCc1cc(C(F)(F)F)cc(C(F)(F)F)c1)C1CC(c2ccc(C(F)(F)F)cc2)=NO1 (stereo not drawn)	FGF22 binding 41
COc1ccc(N2CCN(C(c3cccs3)C(C)NS(C)(=O)=O)CC2)cc1 (stereo not drawn)	none
CCCC#Cc1ccc2c(c1)[C@@H]1[C@@H](CCN1S(=O)(=O)c1ccccc1C)[C@@H](CO)N2	DENV2 CPE rescue 66 (no result: FGF22 binding)
CC(NC(=O)CN1CCN(c2cccc(Cl)c2)CC1)c1ccccc1 (stereo not drawn)	DENV2 CPE rescue 44.2
COc1cccc(NC(=O)CN(C)C(=O)Cc2ccc3c(c2)OCCO3)c1	DENV2 CPE rescue 41.7
O=[N+]([O-])c1ccc(CS(=O)(=O)c2ccc(Cl)cc2)cc1	none
O=C(c1cccnc1)N1C[C@@H]2[C@H](c3ccccc31)[C@H](CO)N2C(=O)C1CCCC1	none
CC(C)NC(=O)N[C@H]1C=C[C@H](CC(=O)NCCCN(C)C)O[C@@H]1CO	none
CCN(CC)C(=O)C1=C(C)N(Cc2ccccc2)C(=O)C(CC(=O)NCCCCc2ccccc2)C1 (stereo not drawn)	FGF22 binding 43
COC(=O)[C@H]1[C@H](CO)[C@H]2Cn3c(ccc(-c4ccccc4OC)c3=O)[C@H]2N1C(=O)c1cccnc1	none
COc1cccc(S(=O)(=O)N2CC3(CCN(C)CC3)c3c([nH]c4cc(OC)ccc34)[C@@H]2CO)c1	none (no result: FGF22 binding, ERAP1 inh)
N#Cc1cccc(NS(=O)(=O)c2ccc(S(=O)(=O)N3CCOCC3)cc2)c1	none
Cc1cc(C(=O)CN2C(=O)C(=O)N(CC(C)C)C2=O)c(C)n1-c1ccccc1F	FGF22 binding 43
O=C1Cc2ccccc2C(=O)N1c1ccccc1	DENV2 CPE rescue inconclusive
COc1ccc2c3c([nH]c2c1)[C@H](CO)N(C(=O)c1ccccn1)CC31CN(S(C)(=O)=O)C1	none
COc1cccc(-c2ccc3c(c2)[C@H]2[C@H](CCN2S(=O)(=O)c2cn(C)cn2)[C@@H](CO)N3)c1	DENV2 CPE rescue 98
C[C@H]1CN([C@@H](C)CO)C(=O)c2c(c3ccccc3n2C)-c2ccccc2CO[C@@H]1CN(C)C(=O)CCN(C)C	RAD52 anneal inh 59
O=C(C[C@@H]1CC[C@H](NC(=O)CC2CC2)[C@@H](CO)O1)NCc1ccccc1	none (no result: FGF22 binding)
COc1ccc2c3c(n(C)c2c1)[C@H](CO)N(Cc1nccs1)CC31CN(C)C1	none (no result: FGF22 binding, ERAP1 inh, RAD52 anneal inh)
O=C(N/N=C/c1sc(N2CCOCC2)nc1-c1ccccc1)c1ccc(O)cc1	none
OCCCNc1ncnc2c1cnn2-c1ccc(Cl)cc1	none
CN(C)CCNc1ncnc2c1cnn2-c1ccc(Cl)cc1	DENV2 CPE rescue 39.7
COc1ccccc1-c1ccc([C@H]2[C@@H](CO)N3CCCCN(C(=O)NC4CCCC4)C[C@H]23)cc1	DENV2 CPE rescue 23.2
O=C(NCc1ccccc1)NC(O)C(Cl)(Cl)Cl (stereo not drawn)	FGF22 binding 44
CCCNC(=O)N1[C@H](CO)[C@@H](c2ccc(-c3cccc(OC)c3)cc2)[C@@H]1C#N	none (no result: DENV2 CPE rescue)
Cc1noc(C)c1S(=O)(=O)N(C)C[C@H]1OCCCC[C@@H](C)Oc2ccc(NS(=O)(=O)c3ccc(F)cc3)cc2C(=O)N([C@H](C)CO)C[C@@H]1C	none (no result: ERAP1 inh, RAD52 anneal inh, MLL AF4-AF9 inh)
CN1CCN(c2ccccc2NC(=O)c2ccc(N3CCCCC3)c([N+](=O)[O-])c2)CC1	MLL AF4-AF9 inh 27
COc1cccc(-c2ccc([C@H]3[C@@H](CO)N(C(=O)c4ccccn4)[C@H]3C#N)cc2)c1	none
